Data published in PubChem BioAssay (NCATS).
Inconclusive results are not listed. Activity calls are given as the source filed them. Unless noted, calls come from the whole dose curve; as a rule, active = well fitted curve in either direction with a large enough effect (not every such curve was filed as active); inconclusive = small, poorly fitted or top-dose-only effect, or another doubt; inactive = flat fitted curve, though single readings scatter.

What was measured:
[1] = target: Lysosomal acid glucosylceramidase (Homo sapiens) (UniProt P04062); test: Glucocerebrosidase-p2 (AID 348; in the data active = potency below about 10 µM; note: potency is the fitted concentration of half-maximal effect); details: purified GBA, blue fluorogenic substrate, 40 min
Outline: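 Normal human glucocerebrosidase (0.2 nM) with blue fluorogenic substrate (80 uM final) in citrate/phosphate pH 5.9 with 10mM sodium taurocholate, 0.01% tween-20; 40 min RT, NaOH/glycine stop; fluorescence Ex 365/Em 440; AC50 from a titration from 0.6 nM upwards.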

[2] = AP1 Signaling Pathway (AID 357); details: ME-180 AP-1-bla reporter, EGF-induced, beta-lactamase ratio, 5 h; at 7.69 µM (top of the series) unless noted; note: % is set by controls: 0 for no effect and ±100 for the full control effect
Outline: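 ME-180 cells with beta-lactamase reporter under AP-1 response element, stimulated with EC50 EGF; compounds tested in titration series, 5 h at 37 °C. CCF4 substrate added 2.5 h at room temperature; 460/530 nm emission ratio gave %activity and AC50.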

[3] = target: Cytochrome P450 1A2 (Homo sapiens) (UniProt P05177); test: p450-cyp1a2 (AID 410; calls by dose curve; note: potency is the fitted concentration of half-maximal effect;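 for activity change, negative = inhibition: -100% = full effect of reference inhibitor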); details: recombinant CYP1A2, luciferin-ME demethylation, luminescence; series mostly up to 57 µM
Outline: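 O-Demethylation of luciferin 6' methyl ether by human CYP1A2 is monitored as luciferase luminescence. Substrate sits at Km (100uM); enzyme is 20nM. Values are scaled to 57 uM furafylline as maximal inhibition.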

[4] = NFAT Signaling Pathway (AID 444); details: Jurkat NFAT-bla M1, carbachol, beta-lactamase ratio, 5 h; at 7.69 µM (top of the series) unless noted;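 note: carbachol stimulus at about its EC50 of 1 µM final; % is set by controls: 0 for no effect and ±100 for the full control effect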
Outline: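 Jurkat cells carrying an NFAT-driven β-lactamase reporter and co-transfected muscarinic M1 receptor were treated with compound plus carbachol (1 uM final, an EC50 level) for 5 h at 37 °C. CCF4 loading followed for 1 h at RT; 460/530 nm ratio gave %activity.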

[5] = Stat Signaling Pathway (AID 446); details: ME-180 (cervical carcinoma) SIE beta-lactamase reporter, IL-6 stimulated, 5 h; at 7.69 µM (top of the series) unless noted;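 note: ME-180 cervical cancer cells given 40 pM IL-6 alongside compound; SIE-controlled beta-lactamase reporter measured as 460/530 nm FRET emission ratio; % is set by controls: 0 for no effect and ±100 for the full control effect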
Outline: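 Normalization used AC90 stimulation (300 pM IL-6) and AC90 inhibition (125 nM pan-JAK inhibitor at 40 pM IL-6). The underlying signal is SIE-driven beta-lactamase in ME-180 cells after 5 h IL-6 exposure with compound.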

[6] = target: Glucocorticoid receptor (Homo sapiens) (UniProt P04150); test: GR-GFP Redistribution (AID 450;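 active = compounds whose dose series gives a full or clear partial fitted curve of increased nuclear translocation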; note: potency is the fitted concentration of half-maximal effect); details: U2OS GR-GFP nuclear translocation, laser cytometry, 2 h
[7] = target: Glucocorticoid receptor (Homo sapiens) (UniProt P04150); test: GR-EFC Redistribution (AID 451; calls by dose curve; note: potency is the fitted concentration of half-maximal effect); details: CHO-K1 GR-EFC translocation, beta-gal luminescence, 2 h
Outline: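 CHO-K1 cells stably expressing nuclear-localized β-gal enzyme acceptor and GR fused C-terminally to the enzyme donor fragment; ligand-driven nuclear translocation restores β-gal by complementation. Compounds titrated up to 46 uM final, 2 h at 37 °C; luminescence read.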

[8] = target: Mitogen-activated protein kinase 10 (Mus musculus) (UniProt Q61831); test: JNK3 AlphaScreen Assay (AID 530); details: JNK3 lysate, c-Jun phosphorylation; series mostly up to 57.1 µM;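 note: kinase came from lysate of stimulated human HepG2 cells; signal reports phosphorylation of biotinylated GST-cJun 1-79 at Ser73 with 10 µM ATP; % is set by controls: 0 for no effect and ±100 for the full control effect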
Outline: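 Phosphorylation of biotinylated GST-cJun(1-79) at Ser73 is measured by AlphaScreen proximity luminescence. Enzyme is JNK3 in HepG2 lysates activated with interleukin-1beta and tumor necrosis factor alpha; ATP is 10 uM final.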

[9] = target: Cytochrome P450 3A4 (Homo sapiens) (UniProt P08684); test: qHTS Assay for Inhibitors and Substrates of Cytochrome P450 3A4 (AID 884; active = well fitted curve in the direction sought with a large enough effect; an effect the other way counts as inactive or inconclusive; note: potency is the fitted concentration of half-maximal effect; nearly all actives have a fitted effect of over 50% in size); details: recombinant CYP3A4, Luciferin-PPXE luminescence; series mostly up to 57.1 µM
Outline: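 Luminescent readout of luciferin produced by CYP3A4 (20 nM) dealkylation of Luciferin-PPXE, 25 uM (its KM). NADPH-driven reaction ran 60 min at RT after 10 min compound preincubation; data scaled to 57 uM ketoconazole as 100% inhibition.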

[10] = target: Cytochrome P450 3A4 (Homo sapiens) (UniProt P08684); test: qHTS Assay for Activators of Cytochrome P450 3A4 (AID 885; active = well fitted curve in the direction sought with a large enough effect; an effect the other way counts as inactive or inconclusive; note: nearly all actives have a fitted effect of over 65% in size); details: recombinant CYP3A4, Luciferin-PPXE luminescence, 60 min; series mostly up to 57.1 µM
Outline: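 Human CYP3A4 dealkylates Luciferin-PPXE to luciferin, which luciferase detection converts to light. Substrate was at its KM (25uM), buffer 200mM KPO4, reaction 60 min at RT.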

[11] = Confirmation and Secondary Assay for Modulators of Hemoglobin Beta Chain Splicing at IVS2 654 locus (AID 910; active = well fitted curve in the direction sought with a large enough effect; an effect the other way counts as inactive or inconclusive;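 note: per-well total GFP intensity by laser scanning cytometry after 2-day treatment; % of control where 0% means no effect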); details: HeLa EGFP-654 splicing reporter, GFP fluorescence, 48 h; series mostly up to 38.3 µM
Outline: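 HeLa cells stably carrying EGFP interrupted by mutant beta-globin IVS2-654 intron (CMV-driven) were treated with compound for 2 days at 37C; corrected splicing was scored as total peak GFP intensity per well (488 nm excitation, 500-520 nm emission).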

[12] = Confirmation and Secondary Assay for Modulators of Hemoglobin Beta Chain Splicing at IVS2 705 locus (AID 930; active = well fitted curve in the direction sought with a large enough effect; an effect the other way counts as inactive or inconclusive;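 note: HeLa cells stably expressing the EGFP-705 splicing reporter; GFP fluorescence per well restored by corrected splicing of the IVS2-705 intron in EGFP; % of control where 0% means no effect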); details: HeLa EGFP-705 splicing reporter, GFP fluorescence, 48 h; series mostly up to 38.3 µM
Outline: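 Per-well GFP, captured at 1 x 8 µm resolution with 488 nm excitation, served as the read-out for HeLa EGFP-705 cells incubated 2 days with test compound versus DMSO.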

[13] = qHTS Assay for Lipid Storage Modulators (AID 1519; calls by dose curve); details: Drosophila S3 cells, BODIPY lipid droplet/cell ratio, laser cytometry, cells loaded with oleic acid; for activity change, negative = inhibition: at 57.5 µM (top of the series)
Outline: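 Cells seeded at 5,000 per well were treated with compounds over a concentration series and loaded with oleic acid (400 uM, as added). Lipid droplet fluorescence (488 nm excitation, 500-530 nm channel) was read by laser-scanning cytometry and normalized to 20 uM Triacsin C.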

[14] = target: Ubiquitin carboxyl-terminal hydrolase 1 (Homo sapiens) (UniProt O94782); test: Inhibitors of USP1/UAF1: Pilot qHTS (AID 504865; active = well fitted curve in the direction sought with a large enough effect; an effect the other way counts as inactive or inconclusive;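 note: rhodamine fluorescence freed from ubiquitin-rhodamine substrate followed over time; top concentration of the series differs between compounds; % is set by controls: 0 for no effect and ±100 for the full control effect; nearly all actives have a fitted effect of over 35% in size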); details: purified USP1/UAF1, Ub-rhodamine cleavage fluorescence; series mostly up to 54.9 µM
Outline: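 USP1/UAF1 complex at 1 nM preincubated 15 min at room temperature with compound, then Ub-Rho substrate added at 150 nM final. Fluorescence (480/540 nm) read kinetically in 50 mM HEPES pH 7.8, 0.5 mM EDTA, 1 mM TCEP, 0.1 mg/ml BSA, 0.01% Tween-20.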

[15] = target: 3',5'-cyclic-AMP phosphodiesterase 4B (Homo sapiens) (UniProt Q07343); test: qHTS Assay for Inhibitors of PDE-IV (AID 607; active = well fitted activation curve with a large enough effect in the main read-out, with a control signal flat, not every such curve was filed as active; note: % of control where 0% means no effect); details: HEK293 ACTOne CNG channel cells, membrane potential fluorescence; series mostly up to 22.9 µM
Outline: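 HEK293 ACTOne cells with CNG channel (1000/well), endogenous PDE4; membrane potential dye, compounds up to 22.9 uM final. Fluorescence Ex 535/Em 590; RO 20-1724 (100 uM final) as reference.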

[16] = target: Cytochrome P450 2D6 (Homo sapiens) (UniProt P10635); test: qHTS Assay for Inhibitors and Substrates of Cytochrome P450 2D6 (AID 891; active = well fitted curve in the direction sought with a large enough effect; an effect the other way counts as inactive or inconclusive; note: potency is the fitted concentration of half-maximal effect; nearly all actives have a fitted effect of over 60% in size); details: recombinant CYP2D6, luciferin-ME EGE luminescence; series mostly up to 57.1 µM
Outline: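 Luminescent read-out of luciferin formed by 5 nM human CYP2D6 demethylating 30 uM Luciferin-ME EGE (Km level) over 60 min at room temperature after NADPH regeneration addition. Data normalized to full inhibition by 1.43 uM quinidine.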

[17] = target: Cytochrome P450 2C19 (Homo sapiens) (UniProt P33261); test: qHTS Assay for Inhibitors and Substrates of Cytochrome P450 2C19 (AID 899; active = well fitted curve in the direction sought with a large enough effect; an effect the other way counts as inactive or inconclusive; note: potency is the fitted concentration of half-maximal effect; nearly all actives have a fitted effect of over 60% in size); details: recombinant CYP2C19, luciferin-H EGE luminescence; series mostly up to 57.1 µM
Outline: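 In 50mM KPO4, the reaction held 5nM enzyme and KM-level (10uM) Luciferin-H EGE; it ran 60 min at 37C after NADPH regeneration and a 10 min compound preincubation. Luminescence values were scaled to 57uM ketoconazole as complete inhibition.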

[18] = measured here: cell count channel max response
[19] = measured here: lipid channel max response

Sequence of Lysosomal acid glucosylceramidase (Homo sapiens) (P04062 whole entry, looked up): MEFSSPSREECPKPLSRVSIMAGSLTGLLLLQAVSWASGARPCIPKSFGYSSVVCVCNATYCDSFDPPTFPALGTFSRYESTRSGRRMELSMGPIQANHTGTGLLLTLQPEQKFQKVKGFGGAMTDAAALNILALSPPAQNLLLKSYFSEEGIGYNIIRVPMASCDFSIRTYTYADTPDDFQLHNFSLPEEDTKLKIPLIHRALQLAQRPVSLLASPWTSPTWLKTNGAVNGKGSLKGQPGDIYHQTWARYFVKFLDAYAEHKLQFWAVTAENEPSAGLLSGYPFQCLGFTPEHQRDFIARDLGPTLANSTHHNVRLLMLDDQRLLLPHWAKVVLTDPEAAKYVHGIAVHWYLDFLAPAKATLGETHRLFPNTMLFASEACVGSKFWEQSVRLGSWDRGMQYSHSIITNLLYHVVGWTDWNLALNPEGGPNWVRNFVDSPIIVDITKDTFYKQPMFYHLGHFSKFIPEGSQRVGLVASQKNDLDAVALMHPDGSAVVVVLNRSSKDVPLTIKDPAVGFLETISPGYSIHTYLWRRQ
Sequence of Cytochrome P450 1A2 (Homo sapiens) (P05177 whole entry, looked up): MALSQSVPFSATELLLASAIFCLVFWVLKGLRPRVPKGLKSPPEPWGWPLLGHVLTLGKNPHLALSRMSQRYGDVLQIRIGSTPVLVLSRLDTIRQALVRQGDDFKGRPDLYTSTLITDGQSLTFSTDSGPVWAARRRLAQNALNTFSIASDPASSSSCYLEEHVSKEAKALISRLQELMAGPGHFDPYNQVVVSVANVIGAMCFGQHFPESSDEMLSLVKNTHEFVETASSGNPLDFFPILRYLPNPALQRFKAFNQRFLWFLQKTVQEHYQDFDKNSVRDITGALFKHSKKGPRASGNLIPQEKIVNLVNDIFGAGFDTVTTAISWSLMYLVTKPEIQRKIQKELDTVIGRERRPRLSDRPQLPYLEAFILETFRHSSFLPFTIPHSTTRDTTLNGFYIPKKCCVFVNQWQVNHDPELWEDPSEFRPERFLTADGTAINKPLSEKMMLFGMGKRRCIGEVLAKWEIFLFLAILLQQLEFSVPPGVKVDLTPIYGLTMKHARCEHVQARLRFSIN
Sequence of Cytochrome P450 3A4 (Homo sapiens) (P08684 whole entry, looked up): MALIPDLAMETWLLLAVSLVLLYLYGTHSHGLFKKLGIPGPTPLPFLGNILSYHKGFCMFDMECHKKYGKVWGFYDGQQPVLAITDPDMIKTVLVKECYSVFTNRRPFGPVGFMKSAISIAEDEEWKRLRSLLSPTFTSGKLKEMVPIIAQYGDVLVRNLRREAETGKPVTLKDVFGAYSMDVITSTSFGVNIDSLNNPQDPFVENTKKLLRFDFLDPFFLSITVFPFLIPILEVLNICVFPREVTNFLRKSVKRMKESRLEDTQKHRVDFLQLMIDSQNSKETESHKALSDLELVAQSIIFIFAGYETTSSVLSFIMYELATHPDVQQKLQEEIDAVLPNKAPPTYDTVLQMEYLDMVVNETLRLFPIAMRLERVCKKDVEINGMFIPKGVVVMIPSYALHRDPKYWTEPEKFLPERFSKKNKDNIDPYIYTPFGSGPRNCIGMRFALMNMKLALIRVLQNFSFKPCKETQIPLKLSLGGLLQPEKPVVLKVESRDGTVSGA
Sequence of 3',5'-cyclic-AMP phosphodiesterase 4B (Homo sapiens) (Q07343 whole entry, looked up): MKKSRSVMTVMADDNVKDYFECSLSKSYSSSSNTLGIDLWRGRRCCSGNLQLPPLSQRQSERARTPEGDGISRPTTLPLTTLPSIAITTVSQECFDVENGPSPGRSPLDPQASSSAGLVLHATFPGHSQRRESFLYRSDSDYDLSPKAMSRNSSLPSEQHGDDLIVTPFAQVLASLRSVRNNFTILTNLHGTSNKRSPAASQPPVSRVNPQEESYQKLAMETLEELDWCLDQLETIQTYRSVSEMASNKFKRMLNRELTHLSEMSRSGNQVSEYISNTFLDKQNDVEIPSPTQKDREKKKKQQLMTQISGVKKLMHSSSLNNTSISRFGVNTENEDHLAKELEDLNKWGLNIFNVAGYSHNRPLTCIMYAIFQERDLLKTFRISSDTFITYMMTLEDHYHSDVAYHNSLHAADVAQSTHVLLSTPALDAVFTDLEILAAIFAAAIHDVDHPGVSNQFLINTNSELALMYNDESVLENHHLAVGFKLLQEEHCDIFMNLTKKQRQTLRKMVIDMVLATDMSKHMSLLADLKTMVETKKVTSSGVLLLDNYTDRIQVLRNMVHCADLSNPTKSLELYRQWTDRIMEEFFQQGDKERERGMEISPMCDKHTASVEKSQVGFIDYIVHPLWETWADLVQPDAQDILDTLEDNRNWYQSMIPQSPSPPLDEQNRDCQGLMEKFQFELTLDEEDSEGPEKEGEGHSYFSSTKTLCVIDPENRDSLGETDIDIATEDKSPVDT
Sequence of Glucocorticoid receptor (Homo sapiens) (P04150 whole entry, looked up, the tested form may be a part): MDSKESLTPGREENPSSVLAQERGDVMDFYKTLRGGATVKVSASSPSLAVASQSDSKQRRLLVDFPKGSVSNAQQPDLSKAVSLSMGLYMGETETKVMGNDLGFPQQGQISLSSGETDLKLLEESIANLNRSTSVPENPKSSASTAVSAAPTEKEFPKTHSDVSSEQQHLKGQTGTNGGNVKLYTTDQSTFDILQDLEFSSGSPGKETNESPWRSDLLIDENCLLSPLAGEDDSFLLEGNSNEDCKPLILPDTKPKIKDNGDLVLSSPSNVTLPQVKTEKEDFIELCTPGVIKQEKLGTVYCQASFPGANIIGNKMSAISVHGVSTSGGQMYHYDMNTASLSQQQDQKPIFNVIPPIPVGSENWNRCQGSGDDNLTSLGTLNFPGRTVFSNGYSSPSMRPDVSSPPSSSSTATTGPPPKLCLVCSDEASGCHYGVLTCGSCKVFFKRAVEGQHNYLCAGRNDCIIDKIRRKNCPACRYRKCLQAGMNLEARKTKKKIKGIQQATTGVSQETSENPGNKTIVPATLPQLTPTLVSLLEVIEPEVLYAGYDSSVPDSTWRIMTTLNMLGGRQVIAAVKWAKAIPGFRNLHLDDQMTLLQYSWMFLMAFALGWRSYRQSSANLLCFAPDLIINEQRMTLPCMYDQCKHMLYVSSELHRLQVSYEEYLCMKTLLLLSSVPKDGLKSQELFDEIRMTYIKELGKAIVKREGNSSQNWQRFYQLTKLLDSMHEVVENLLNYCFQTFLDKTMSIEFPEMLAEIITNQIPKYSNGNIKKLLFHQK
Sequence of Ubiquitin carboxyl-terminal hydrolase 1 (Homo sapiens) (O94782 whole entry, looked up): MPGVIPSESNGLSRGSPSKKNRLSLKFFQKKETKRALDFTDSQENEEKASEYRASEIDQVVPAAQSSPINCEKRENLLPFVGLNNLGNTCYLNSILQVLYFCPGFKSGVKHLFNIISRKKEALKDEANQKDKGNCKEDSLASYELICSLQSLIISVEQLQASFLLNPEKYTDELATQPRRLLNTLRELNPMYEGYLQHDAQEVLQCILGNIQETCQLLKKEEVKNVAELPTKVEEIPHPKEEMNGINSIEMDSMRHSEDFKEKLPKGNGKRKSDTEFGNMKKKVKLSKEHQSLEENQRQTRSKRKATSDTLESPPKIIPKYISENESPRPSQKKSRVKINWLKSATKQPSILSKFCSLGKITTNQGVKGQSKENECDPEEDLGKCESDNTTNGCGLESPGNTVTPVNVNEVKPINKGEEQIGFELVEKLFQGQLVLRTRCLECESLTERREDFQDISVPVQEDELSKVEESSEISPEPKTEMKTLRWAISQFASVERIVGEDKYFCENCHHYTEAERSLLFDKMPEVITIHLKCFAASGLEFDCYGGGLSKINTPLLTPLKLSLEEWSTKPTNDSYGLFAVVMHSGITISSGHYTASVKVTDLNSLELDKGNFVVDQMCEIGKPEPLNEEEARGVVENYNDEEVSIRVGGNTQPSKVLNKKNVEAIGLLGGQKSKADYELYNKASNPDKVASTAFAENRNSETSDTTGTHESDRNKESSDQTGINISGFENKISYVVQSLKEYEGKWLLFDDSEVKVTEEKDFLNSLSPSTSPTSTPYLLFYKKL
Sequence of Cytochrome P450 2D6 (Homo sapiens) (P10635 whole entry, looked up): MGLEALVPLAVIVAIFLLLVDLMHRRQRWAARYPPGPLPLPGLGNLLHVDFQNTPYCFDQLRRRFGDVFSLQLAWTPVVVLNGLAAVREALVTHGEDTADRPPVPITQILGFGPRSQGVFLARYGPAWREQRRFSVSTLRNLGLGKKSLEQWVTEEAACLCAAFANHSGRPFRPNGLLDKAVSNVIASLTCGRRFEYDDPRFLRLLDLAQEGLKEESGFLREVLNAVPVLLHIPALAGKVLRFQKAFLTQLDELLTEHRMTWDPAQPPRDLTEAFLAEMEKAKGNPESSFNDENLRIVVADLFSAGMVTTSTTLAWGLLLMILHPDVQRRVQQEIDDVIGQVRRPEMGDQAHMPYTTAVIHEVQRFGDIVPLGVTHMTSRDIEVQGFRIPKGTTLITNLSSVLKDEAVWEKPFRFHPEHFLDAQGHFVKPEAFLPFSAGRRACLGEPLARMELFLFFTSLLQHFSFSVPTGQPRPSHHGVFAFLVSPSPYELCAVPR
Sequence of Cytochrome P450 2C19 (Homo sapiens) (P33261 whole entry, looked up): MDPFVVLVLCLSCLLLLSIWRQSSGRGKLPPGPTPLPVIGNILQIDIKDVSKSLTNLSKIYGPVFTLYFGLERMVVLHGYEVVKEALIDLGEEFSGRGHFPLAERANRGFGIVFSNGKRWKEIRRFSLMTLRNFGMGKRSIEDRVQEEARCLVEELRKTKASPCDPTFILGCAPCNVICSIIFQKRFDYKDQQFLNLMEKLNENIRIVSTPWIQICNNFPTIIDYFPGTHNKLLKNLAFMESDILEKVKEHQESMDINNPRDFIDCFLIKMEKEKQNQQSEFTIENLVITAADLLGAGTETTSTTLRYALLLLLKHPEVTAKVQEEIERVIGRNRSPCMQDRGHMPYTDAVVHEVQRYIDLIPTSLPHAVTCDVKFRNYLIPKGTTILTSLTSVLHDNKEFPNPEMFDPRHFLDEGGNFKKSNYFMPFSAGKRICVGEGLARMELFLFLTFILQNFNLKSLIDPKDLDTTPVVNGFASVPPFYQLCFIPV

Cc1cccc(CNc2cc(-c3ccc(C(=O)N(C)C)cc3)ncn2)c1
active: Potency [3] 15.8 µM | Potency [9] 3.16 µM
1.9%: max response [13, 19]
inactive: Potency [1] > 11.4 µM | activity change, negative = inhibition [2] -7.22% | activity change, negative = inhibition [4] 13.4% | activity, negative = inhibition [5] -2.64% | Potency [6] > 46 µM | Potency [7] > 46 µM | Potency [8] | Potency [10] | Potency [11] | outcome [12] | activity change, negative = inhibition [13] 0.763% | Potency [14]
0.996%: max response [13, 18]

CN1CC[C@@]2(CCCN(C(=O)c3cccn3C)C2)C1
-0.284%: max response [13, 18]
inactive: Potency [1] > 11.4 µM | activity change, negative = inhibition [2] 0.737% | Potency [3] | activity change, negative = inhibition [4] 9.28% | activity, negative = inhibition [5] -1.28% | Potency [7] > 46 µM | Potency [8] | Potency [15] | Potency [10] | activity change, negative = inhibition [13] 2.7%
4.15%: max response [13, 19]

COCC(=O)N1CCC2(CCN(Cc3ccncc3)CC2)CC1
inactive: Potency [1] > 11.4 µM | activity change, negative = inhibition [2] 5.27% | activity change, negative = inhibition [4] -6.67% | activity, negative = inhibition [5] 1.05% | Potency [7] > 46 µM | Potency [8] | Potency [15] | Potency [10] | activity change, negative = inhibition [13] 3.65%
active: Potency [3] 10 µM | Potency [16] 6.31 µM | Potency [17] 0.0251 µM
13.5%: max response [13, 18]
19.1%: max response [13, 19]

COCCNc1nc(-c2cccc(OC)c2)nc2ccccc12
active: Potency [3] 0.2 µM | Potency [9] 5.01 µM
5.13%: max response [13, 18]
-0.48%: max response [13, 19]
inactive: Potency [1] > 11.4 µM | activity change, negative = inhibition [2] -3.79% | activity change, negative = inhibition [4] 0.846% | activity, negative = inhibition [5] -13.7% | Potency [6] > 46 µM | Potency [7] > 46 µM | Potency [8] | Potency [10] | outcome [12] | activity change, negative = inhibition [13] -5.01%

CS(=O)(=O)N1CCC[C@@]2(CCN(c3ccncc3)C2)C1
inactive: Potency [1] > 11.4 µM | activity change, negative = inhibition [2] -3.38% | Potency [3] | activity change, negative = inhibition [4] -25.4% | activity, negative = inhibition [5] 1.56% | Potency [7] > 46 µM | Potency [8] | Potency [15] | Potency [10] | activity change, negative = inhibition [13] -0.375%
-15.6%: max response [13, 18]
-16.3%: max response [13, 19]
active: Potency [9] 7.94 µM

CN(C)Cc1ccccc1-c1ccc2ncnc(NCc3ccccc3)c2c1
active: Potency [3] 15.8 µM | Potency [16] 7.94 µM
25.6%: max response [13, 19]
19.6%: max response [13, 18]
inactive: Potency [1] > 11.4 µM | activity change, negative = inhibition [2] -7.49% | activity change, negative = inhibition [4] -27% | activity, negative = inhibition [5] 11.3% | Potency [6] > 46 µM | Potency [7] > 46 µM | Potency [8] | Potency [10] | outcome [12] | activity change, negative = inhibition [13] 5.57% | Potency [14]
